# Test results as given in the supplement of paper PMC11417369.
# Whole data set: some 25,000 sequences, median “ln(normalized median fluorescence intensity)” near 6.7, cut for the highest 2% near 10. Many of the other results were omitted from the sample, so the highest values are more common in it than they were.
# Tested on: PfHDP1 homeodomain (GST-tagged)
# Assay: gcPBM binding intensity (ln(normalized median fluorescence intensity)); higher = stronger DNA binding
# Outline: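 Probes on an Agilent 4 × 180k array were primer-extended, double-stranded and 36 bp long, taken from intergenic genomic regions, with negative controls added. GST-tagged P. falciparum DNA-binding domains from E. coli, about 25 μg on average, were applied to the array for 1 h in 1× PBS containing 1% milk, 0.2 mg/ml BSA, 0.5% salmon testes DNA and 0.03% Triton X-100. Binding intensity, obtained after Alexa488 anti-GST antibody detection and a 488 nm scan, is the highest Masliner-normalised natural-log median intensity across replicate spots of either probe orientation.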
row,Sequence,gcPBM binding intensity (ln)
1,AATATACAAAATAAATAAAATATATATATATATATA [CACACA_negctrl_site216],9.24
2,TTAAAAAAGAATTGTGCACACACAAAAAATGTTCAT [CACACA_site1102],10.6
3,TATATATATATATGTGCACACATAATAAAAAAAAAA [CACACA_site3830],10.1
4,ATCTTTCATCTACCAAGTACAAATTACTTTTTTTTT [XGTACX_site7001],6.79
5,TTCCTCTTAATATGTGCACACTAAATTATAACATAA [CACACA_site3260],11.1
6,CATTTTGTTTTAAAGTGTACATTATGTAATATAAAA [XGTACX_site647],6.54
7,TTTTTTTTTTTTAATGCACACAATATATAATATGTA [CACACA_site3694],10.2
8,AGAACTTTTAATGGATGTACAGTTATTTTATTATTT [XGTACX_site6226],6.12
9,CATTTTATTTTCTTTGTGCACAAAAATATTTTTTCT,10.8
10,GTGTTTGAAAATAAAGCATGCAAATATATTTGAAAT [TGCATGCA_site386],7.23
11,TCATATGTATAAATTAGTACATATTTAATGGATATA [XGTACX_site3298],6.26
12,ATATATATATATGCATGTACATATATTTGTTATATC [XGTACX_site3197],9.16
13,ATAATATTTTCTTCTTATTGAATGCTTTAAATTTAC [CACACA_negctrl_site1273],6.46
14,AATATGAAATATATTACACACATTTATATGTTGAAA [CACACA_site1427],6.31
15,AAAAAAAAAATGAGCACACATAAATAAAAACAAACA [CACACA_site1573],7.39
16,TATTTAAAAATATATACACACATTTTATATTATTAT [CACACA_site781],6.32
17,CTTTTTTTTTTATGCACACACAATTATACATTCCTT [CACACA_site3877],10.6
18,TGAATAATATACATACGTACATACATATATATAATA [XGTACX_site1302],6.17
19,GTATGTTTGTTATGCACACAAATGCATCTTATTTCC [CACACA_site2690],10.8
20,TTTTTTTTTTATGAAAGTACATATGAAAAATACGAA [XGTACX_site3451],6.53
21,TTTTCTATGCTAAACACACTCATTGTTACAAGTTTT [CACACA_site5531],6.78
22,CTACTTAATATTTGTACACACATATTTAACCTACTA [CACACA_site5725],7.02
23,TATAAAAATGTGCACACACACACATATTTATATTTA [CACACA_site6826],10.1
24,ATGTCTACAGTTTTTGCACACATATAAATAAAAAAA [CACACA_site3600],10.3

row,Sequence,gcPBM binding intensity (ln)
1,AAAAAAAAAATTAATTGTACTAAAAAAATATTATAT [XGTACX_site8903],6.41
2,TATACAAACTATGATGCACACATATATATATGTATA [CACACA_site8327],8.97
3,GTTTATGTATTATTATGTACGTATCATAATATATAT [XGTACX_site2385],6.87
4,AATCGAAATCGTGCACGGACACATGCAGTAGCCGAG [XGTACX_site6001],10.2
5,AATTTAATTTTTTCGTGTACTTATATAGGAGGTTTT [XGTACX_site8310],6.76
6,TTATTAAATAAAATCATGCACACAATATATATTTTA [CACACA_site2496],8.65
7,AAAAAAAAATATATATATATATATATATTTATGTAT [GTGCAC_negctrl_site483],6.92
8,TTTGAATATTCATATGCACACAAATTAATATACATA [CACACA_site8040],9.99
9,TAAAACTTATACAAATGTACAAATATATATATATAT [XGTACX_site4661],9.19
10,AACATATAAAAATGTGCACACACACCCATATATATA [CACACA_site1525],10.7
11,ATATAATCTGAGTGCACACAAATAAATAAACATACA [CACACA_site422],10.2
12,TATTATAATATATTTGTGCACATAATACCTCCGCTA [GTGCAC_site9570],10.9
13,CATGCTTATATGTGCACACACAAAAGAAAAGAAAAA [CACACA_site1655],11
14,TTCCTTTAACCCTGCACACATACATACATTTATATG [CACACA_site3953],8.51
15,ATATAATTTATGTGCACACACTCCTATTTTTAGCTT [CACACA_site50],11.3
16,TTACATGCTAAAATTTGTACATATATGATAAATATT [XGTACX_site2648],6.47
17,ATAGTATATCAAAATTTGTAAATCATTCTCAATAAA [CACACA_negctrl_site430],5.94
18,CAATGTTAATATAATACACACAATATGTATTTGTCT [CACACA_site1162],6.8
19,TTCTTTTTAATGTCGGTGCAACTCCATAAAAACAAA [GTGCAC_site9488],10.9
20,TAAAAAAAAACATGTGCACACGTTTTATCTACATAA [CACACA_site2336],10.8
21,AAAAAAATATATATATATATATATATATTATATATG [GTGCAC_negctrl_site654],6.87
22,ATAAACATGGAAATGTATTAAAAGCAAGTATATAAA [XGTACX_negctrl_site516],6.66
23,TTTTTTTTTTATTAATGTACAAGATATATAATGTTA [XGTACX_site4809],6.16
24,ATATATGAAAATATATGTACACAACATATAAAATAG [XGTACX_site5132],6.63

row,Sequence,gcPBM binding intensity (ln)
1,AATTATATAACAAATTGTACGAATGAAAATATTATT [XGTACX_site4237],6.79
2,AAATGAATATTCATAGTGCAATATATAAATGAAAAT,9.5
3,ATGTATGTGTATATATGTACATAATATATATCTTTT [XGTACX_site8666],6.6
4,ATGAAACAGTAACATTGTACTTTTACAAAAAAATAA [XGTACX_site806],6.25
5,AATCCACTTTTTTATGTTATACAATATAAATTAAAT [XGTACX_negctrl_site446],6.71
6,TAACTTAATTTTAATGCACACAATTTATATATATAT [CACACA_site6022],10.5
7,GTACGTTACATAAATGTGCACATATTATATGCGAAG,10.7
8,AATTTTATTCATTGAGCACACAAAATAAATTATCAA [CACACA_site9079],6.73
9,TAGATAAAATGAACATGTACTCATCTTAATATATAT [XGTACX_site34],6.23
10,AAAATATAATATAATGCACACATAAAACAAAAAAAA [CACACA_site8989],9.76
11,AATATATATTTATAAACACACACCAAAATTTGTGCT [CACACA_site3091],6.82
12,ATAATATTATACTTTGCACACATCTGAAATGACATA [CACACA_site3952],10.4
13,TTTTTATTACATAATTAAAAAAAATAATAAAATAAA [XGTACX_negctrl_site249],6.03
14,ACACAAAAAATAAAAATATATATATATTATATATAT [CACACA_negctrl_site1489],7.32
15,AAAAATAAAAGGTGTGCACACAAAAATATATATATA [CACACA_site8507],10.7
16,ATTTATATGCACCATTGTACGTTTTATAAAGTTTGG [XGTACX_site3755],10.5
17,AAAATATTTATTACTTCACACATTATTGTATTTATA [CACACA_site5082],6.5
18,AATATAATATAATGCACACATAAACAAAAAAAAAAT [CACACA_site1304],10.5
19,AATAAATGGAAAAGGTGTACACAAAAAAAAGGGAAA [XGTACX_site4956],7.54
20,ATTTAAGATTTAATCACACACATATATATTATATAC [CACACA_site2907],6.55
21,TTTTTTTTTTTTGGTGCATGCACATTTTGTTTTTTT [TGCATGCA_site570],10
22,TTTTCTATAAGATTTGCACACAACTTATTCTATTAA [CACACA_site3752],10.6
23,TTCTTTTTTTTTAAAACAAACAAACAAACAAACAAA [CACACA_negctrl_site832],6.6
24,TAAATATATATATAAGTGCATTATATATATATATAA,9.53

row,Sequence,gcPBM binding intensity (ln)
1,GATATCCTTATATTTGCACACACACCCAATAAAATG [CACACA_site1028],9.87
2,GGAACTTATTTTTATACACACATATGTGCATATTAT [CACACA_site629],10.8
3,TTTCTAATTCTTAGTGGTACACAGTTCTGCTGATAT [XGTACX_site2391],6.09
4,AATCATAAACATTATGCACACAAAAATAAAAAAAAA [CACACA_site8289],8.58
5,TCATAAACATTATGCACACAAAAATAAAAAAAAATA [CACACA_site1115],10.2
6,TATATCTCATAGTATACACACACACCCACCCACATA [CACACA_site8513],7.7
7,AAAATTAATGTTGGTTGTACAAAAATTAAATATGGT [XGTACX_site66],6.85
8,TATTAATAAATATGTTTACACACGAAAATACATTTT [CACACA_site1012],6.35
9,ACAGGAAAAAACAATTGTACATGTATATATATATAT [XGTACX_site7677],9.16
10,ATATATATATTAATTACACACAAAAAAAAAAAAAAA [CACACA_site1165],7.49
11,TATATATATATGTGCACACATAATAAAAAAAAAAAT [CACACA_site3831],9.99
12,TTATTGTAAATATATGCATGTGCAAAATGAAAAAAA [TGCATGCA_site399],10.5
13,TATTATTTACCTTGCTAGTTCGTTCCAAATTTTATG [XGTACX_negctrl_site197],7.19
14,TTTATATTTAAAAGGATGCACTACAAATTCTAAATA,7.36
15,TGTGTATATGTGCAAAGTACAAAAAAGAAATTATTT [XGTACX_site7569],9.87
16,AAATTAATATTATGTGCATGCACAAAGAGGAACGAC [TGCATGCA_site754],11.8
17,AAAAAAATAAATAAATGTACACATATATATATATAT [XGTACX_site4350],9.25
18,TATATTTTAATTTGAAGTACTAATATTTATTTATAT [XGTACX_site7458],6.14
19,AATATTAACAATCGCACACATATTATTTTTCCAAAA [CACACA_site4982],7.13
20,AATACTAAAAAGTGTACACATACATAAAAAATTGCA [CACACA_site5620],7.24
21,CTTTTATTGCTCTATATGCACACCTTAATTCTTCAT [CACACA_site2195],10.5
22,TATATATATATTTTTGCACACATTTTTTAAGGTACA [CACACA_site2145],10.3
23,ATCTAAATTTTTCCATGTACATATACTTTTATGCAT [XGTACX_site2683],7.08
24,ACATATGAAAAATATGCATGCAAATATTATTTAACA [TGCATGCA_site802],7.03
